# Screening data from PubChem BioAssay.
# The list is not random: actives were taken first. Their share in the collection is about 3.9%.
# HepG2 tox = kills HepG2 cells in TGF-b inhibitor counter-screen. HepG2 CAGA-GFP viability, ATP luminescence, 18 h. Potency, µM (highest dose often 46.1 µM), usual class: cytotoxic. hit rate 0.76% among 410,000. AID 588856
#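 CellTiter-Glo luminescence gave cytotoxicity after 18 hours at 37 degrees C. The cells were HepG2 CAGA-GFP in 1% FBS DMEM, stimulated with 500 pg/mL TGF-beta after compound addition. %Activity was normalised to no-cell wells (complete cell-killing) and DMSO (no toxicity), and curves were fitted and classified.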
# TGFb inhibitor = blocks TGF-b signaling; HepG2 CAGA-GFP TGF-b/SMAD3 reporter, GFP fluorescence, 18 h; TGF-beta stimulated, 500 pg/mL final; Potency, µM (highest dose often 46.1 µM), actives largely listed as inhibitors; hit rate 1.2% among 410,000; AID 588855; also: nearly all actives have a fitted effect of over 65% in size
#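 Per well, imaged GFP fluorescence of HEPG2 CAGA-GFP cells gives the signal; cells get compound, then TGF-beta (500 pg/mL final), 18 h at 37 degrees C; %Activity versus -TGF-beta and +DMSO controls.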
# HT1080-NT tox = kills 2HG-producing HT-1080-NT fibrosarcoma cells | HT-1080-NT fibrosarcoma viability, CellTiter-Glo ATP luminescence, 48 h | hit rate 1.6% among 360,000 | Potency, µM (top dose mostly 46.1 µM), usual class: cytotoxic;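 also: NT is the 2HG producing partner of a matched IDH1 knockdown line; nearly all actives have a fitted effect of over 55% in size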
#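 Compounds were tested in concentration-response format on HT-1080-NT cells for 48 hours at 37 degrees C. Cell viability came from CellTiter-Glo luminescence; curves were classified by r2, response magnitude and activity.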
# HT1080 IDH1KD tx = toxicity to HT-1080 IDH1 knockdown cells (counter line); HT-1080 IDH1 knockdown viability, ATP luminescence, 48 h; Potency, µM (top dose mostly 46.1 µM), most hits filed as cytotoxic; hit rate 2% among 360,000; AID 686971
#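 After a 2 h attachment period, IDH1KD HT-1080 cells took pin-transferred compound for 48 h at 37 °C; ATP-based luminescence after 10 min room-temperature reagent incubation reported viability.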
# ATXN viability = viability counter-screen for ATXN expression inhibitors; S2 cells (HEK-293 line with an ATXN2-luciferase reporter) viability, CellTiter-Fluor protease fluorescence, 24 h; Potency, µM (top dose mostly 56.7 µM), hits mostly cytotoxic; hit rate 0.49% among 400,000; AID 651635; also: nearly all actives have a fitted effect of over 40% in size
# ATXN2 expr inh = ATXN2 expression inhibition. HEK-293 ATXN2-luciferase reporter, luminescence, 24 h. Potency, µM (top dose mostly 57 µM), usual class: inhibitors. hit rate 0.72% among 360,000. AID 1745845; also: nearly all actives have a fitted effect of over 55% in size
#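 ATXN2-luciferase reporter cells (luciferase flanked by upstream and downstream ATXN2 gene portions) were treated 24 h at 37 °C with compounds at up to 57 uM. SteadyGlo luminescence gave expression; GF-AFC fluorescence gave viability.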
# A number is an active result; - = inactive; ? = inconclusive; . = not tested or not shown; ! = not confirmed by another sample; [ ] = another dose, or the depositor's remark. Calls follow the shape of the dose curve; as a rule, active = well fitted curve in the direction sought with a large enough effect; inconclusive = small, poorly fitted or top-dose-only effect, or another doubt; inactive = no such curve, though single readings can be large; an effect the other way counts as inactive or inconclusive.
SMILES,HepG2 tox,TGFb inhibitor,HT1080-NT tox,HT1080 IDH1KD tx,ATXN viability,ATXN2 expr inh
COc1cc2c3nnc(-c4ccc(F)cc4)c-3cn(Cc3ccccc3F)c2cc1OC,8.9µM,-,?,?,-,20µM
CC1=C(C(=O)N(C(C)C)C(C)C)CC(CC(=O)NCc2ccco2)C(=O)N1Cc1ccc(C(C)(C)C)cc1 (stereo unspecified),-,18µM,-,?,?,?
CC(C)(C)OC(=O)CNC(=O)c1nc[nH]c1C(=O)NCc1ccc(CNC(=O)OC(C)(C)C)cc1,-,-,-,-,-,-
CC(C)c1ccc(N2C=Nc3ccc(C(C)C)cc3C2)cc1,-,?,?,23µM,?,-
NC(=S)N/N=C/c1cccc(O)c1O,-,-,-,-,-,-
CCc1nnc(N/N=C/c2cc(Br)c(O)cc2O)n1N,10µM,7.94µM,?,?,-,-
CCN(CC)CCCN(C(=O)c1ccc(F)cc1)c1nc(-c2ccc(OC)cc2)cs1,-,?,?,23.1µM,?,-
C=CC(=O)Nc1ccc(Nc2nc(NC3CCC(N(C)C)CC3)nc3c2ncn3C(C)C)cc1 (stereo unspecified),-,0.63µM,?,2.3µM,1.8µM,?
CCCCN1CC[C@H]2C=CC[C@@H](C(=O)NC3CCCCC3)[C@H]2C1=O,-,-,.,.,.,.
CCc1nnc(N/N=C/c2ccc(O)c(OC)c2)n1N,-,17.8µM,-,-,-,-
COc1ccc(-c2cn3c(n2)sc2cc(C(=O)NC4CCCc5ccccc54)ccc23)cc1 (stereo unspecified),-,-,.,.,.,.
CCc1ccc(CNCc2c(C(=O)O)n(Cc3ccc(C)cc3)c3cc(C)ccc23)cc1,17.8µM,15.8µM,.,.,.,-
CC1CC(=O)NN=C1c1ccc(NCC(C)(C)NCC(O)COc2cc(Cl)ccc2C#N)cc1 (stereo unspecified),.,.,.,.,-,-
CC(=O)c1ccc(NC(=O)CSC2=Nc3ccccc3N=C(c3ccc(F)cc3)C2)cc1,-,?,.,.,-,-
Cc1ccc(CNCc2c(C(=O)O)n(Cc3ccc(C)cc3)c3cc(C)ccc23)cc1,-,28.2µM,.,.,.,?
COC(=O)c1c(OCc2ccccn2)cc(=O)n2c1CCN(Cc1ccc3nsnc3c1)CC2,.,.,.,.,-,.
CN(Cc1ccccc1)C(=O)c1ccc(CSc2nc3cccnc3n2Cc2ccccc2F)cc1,13µM,?,.,.,.,?
O=C(N/N=C/c1c[nH]c2ccccc12)c1cc(-c2ccccc2)n[nH]1,-,-,?,?,-,-[11.3 µM]
O=C(Cn1ncc2c3ccccc3n(Cc3ccccc3)c2c1=O)Nc1ccccc1C(F)(F)F,-,-,.,.,-,-
O=C(C[C@@H]1C/C=C/CC[C@H](Cc2ccc(F)cc2)C(=O)OC[C@@H](Cc2ccccc2)NC1=O)N[C@H](CO)Cc1ccccc1,-,?,?,?,12.6µM,11.2µM
Cc1[nH]c2ccccc2c1C(=O)CCl,-,?,?,?,11µM,.
COc1cc2nc(N3CCNCC3)nc(N)c2cc1OC,-,?,-,-,.,.
CN1CCN(c2nc(-c3cccnc3)nc3ccccc23)CC1,-,-,?,?,-,-
COc1ccc(N2C(=O)[C@@H]3C[C@H]2CN3Cc2cccn2-c2ccc(Cl)cn2)c(C)c1,.,.,.,.,-,.
CN(C)C(=O)c1ccc(N=Nc2c(O)c3ccccc3[nH]c2=O)cc1,11.2µM,-,5.8µM,6.51µM,?,-
SMILES,HepG2 tox,TGFb inhibitor,HT1080-NT tox,HT1080 IDH1KD tx,ATXN viability,ATXN2 expr inh
CCN(CCN(C)Cl)/[N+]([O-])=N/Oc1ccc([N+](=O)[O-])cc1[N+](=O)[O-],-,?,.,.,.,.
Cc1ccc(NC(=O)CN2C(=O)C(c3ccc(C)cc3)=NC23CCCCCC3)cc1,-,.,.,.,.,.
Cc1cccc(N2CCN(C(=O)CS(=O)(=O)Cc3nc(-c4ccccc4C)oc3C)CC2C)c1 (stereo unspecified),-,11µM,.,.,-,?
O=C(c1cccc(S(=O)(=O)N2CCc3ccccc32)c1)N1CCN(c2ccccn2)CC1,-,-,?,9.2µM,?,-
COc1cccc(CN(C(=O)c2cccc(C)c2)C2CCS(=O)(=O)C2)c1 (stereo unspecified),-,-,.,.,.,.
CSc1ccc(CN(C)C(=O)COc2ccc(C(=O)c3ccccc3)cc2)cc1,-,?,?,11.6µM,-,-
COc1ccc(-c2ccc(NS(=O)(=O)c3ccc(OC)c(OC)c3)cc2)nn1,-,-,.,.,-,-
COc1cccc2sc(N(CCCN(C)C)C(=O)c3ccc(S(=O)(=O)N4CCCc5ccccc54)cc3)nc12,-,?,18µM,?,?,?
CC(=O)/C=C/c1ccc2c(c1)S(=O)(=O)N(C1CCCC1)[C@H]2CC(C)=O,10µM,7.08µM,.,.,.,.
CCc1nc2ccc(C(=O)Nc3cccc(NS(C)(=O)=O)c3)cn2c1N(CC)Cc1cccc(Br)c1,-,?,23µM,?,?,28µM
COc1ccc(Cn2c(=O)[nH]c3cc(C(=O)NC4CCN(Cc5ccccc5)CC4)ccc32)cc1,-,-,-,-,?,?
Cc1ccc(N=Nc2ccc(O)c(/C=N\NC(=O)c3ccc(N)cc3)c2)cc1C,-,-,4µM,1.6µM,?,?
Cc1nn(C)c(C)c1CNC(=O)c1cnn2c1NC(c1ccccc1)CC2C(F)(F)F (stereo unspecified),-,-,-,-,-,-
CC(C)c1ccc2c(c1)C1(NN=C(c3ccccc3)S1)C(=O)N2 (stereo unspecified),-,?,26µM,?,?,-
CSc1nn(Cc2ccccc2C)c(NC(C)=O)c1S(=O)(=O)c1ccc(C)cc1,-,?,.,.,?,-
CCc1nc2ccc(C(=O)N3CCN(c4ccccc4)CC3)cn2c1N(C)CCC(C)C,-,13µM,?,6.5µM,-,-
CCCCCCSc1nnc(-c2cnn(-c3ccccc3)c2-n2cccc2)n1C,-,?,18µM,?,-,-
CCOc1ccc(NC(=O)c2cccc3c(=O)c4c([nH]c23)CCCC4)cc1,-,-,.,.,-,-
N#C/C(=C/c1ccc(O)c([N+](=O)[O-])c1)C(=O)Nc1ccccc1,-,-,?,8.2µM,?,?
CCN(CC)c1ccc(/C=N/NC(=O)c2cccc(S(=O)(=O)N3CCOCC3)c2)cc1,-,-,-,-,-,-
COc1ccccc1CN(Cc1nc2ccccc2c(=O)[nH]1)S(=O)(=O)c1ccc2ccccc2c1,-,?,?,6.31µM,?,?
CCNC(=O)CCCC=CC[C@@H]1[C@H](C=CC(O)CCc2ccccc2)[C@@H](O)C[C@@H]1O (stereo partly specified),.,.,.,.,.,-
COc1cccc(CNC(=O)C2CCCCN2S(=O)(=O)c2ccc(F)cc2)c1 (stereo unspecified),-,-,.,.,-,-
C=CCn1cnc2c(c1=O)c1nc3ccccc3nc1n2/N=C/c1ccccn1,-,-,-,-,-,?
CCN1C[C@H](C)n2c(c(O)c3c(=O)n(Cc4ccc(F)c(Cl)c4)nc(C(=O)NC)c32)C1=O,.,.,.,.,.,-
CC(=O)Nc1ccc(S(=O)(=O)N2c3ccc(F)cc3CCC2C)cc1 (stereo unspecified),-,?,?,21µM,?,?
Cc1cccc(/C=C2\Sc3ccc(C(=O)N4CCOCC4)cc3N(C)C2=O)c1,-,-,-,-,?,.
C=C(/C=C/c1ccc(N(C)C)cc1)c1nc2ccccc2s1,-,-,.,.,.,.
